Bioassay records (PubChem BioAssay)
Shown are actives, neighbours in structure and some others; about 2.4% of the full set was active somewhere.
CHT inh: inhibits the human high affinity choline transporter. Q9GZV3. CHT-expressing cells, membrane potential dye, choline response; stronger effect = lower value. B-score at 10 µM. 0.86% of 310,000 active;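 active means B-score over 3 SD under the library average, and starting fluorescence ratio not unusually high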;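 further: choline stimulus applied at its EC90 after an EC20 pre-addition; B-score computed on integrated fluorescence ratio after choline addition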
Target sequence (Q9GZV3 whole entry, looked up): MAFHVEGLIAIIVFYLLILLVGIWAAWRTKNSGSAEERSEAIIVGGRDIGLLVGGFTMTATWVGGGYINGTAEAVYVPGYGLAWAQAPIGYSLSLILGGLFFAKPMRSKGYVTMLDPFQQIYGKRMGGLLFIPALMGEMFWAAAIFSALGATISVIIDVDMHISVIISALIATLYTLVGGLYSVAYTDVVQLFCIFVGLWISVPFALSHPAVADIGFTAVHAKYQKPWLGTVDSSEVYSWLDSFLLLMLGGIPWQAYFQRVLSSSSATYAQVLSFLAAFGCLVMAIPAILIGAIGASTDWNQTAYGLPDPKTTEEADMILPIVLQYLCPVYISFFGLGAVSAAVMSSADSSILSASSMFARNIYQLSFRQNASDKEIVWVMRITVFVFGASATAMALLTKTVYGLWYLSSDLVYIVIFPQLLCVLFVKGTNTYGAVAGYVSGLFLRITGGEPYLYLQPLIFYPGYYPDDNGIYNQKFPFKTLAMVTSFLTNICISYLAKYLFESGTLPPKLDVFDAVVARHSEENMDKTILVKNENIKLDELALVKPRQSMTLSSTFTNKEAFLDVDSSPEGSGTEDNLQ
TMEM16A inh: mouse TMEM16A channel inhibition, primary screen; 1.2% of 310,000 active; HEK293 TMEM16A/YFP iodide influx fluorescence, ionomycin; normalized B-score (activity score, 25-100; higher = stronger inhibition) at 10 µM; AID 588511;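 active means ratio plate-corrected score three or more library SD toward inhibition, starting fluorescence score within five deviations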;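 further: score derived from kinetic fluorescence span divided by baseline fluorescence per well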
CHT allo act: human CHT allosteric activation; Q9GZV3; CHT-expressing cells, membrane potential dye, choline EC20; stronger effect = higher value; LV-AA mutant CHT in HEK293 cells; B-score at 10 µM; 0.49% of 310,000 active; AID 488977;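 active means initial fluorescence not abnormally high and integrated response B-score, plate-corrected, over 3 SD above library mean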
TMEM16A act: activates or potentiates the mouse TMEM16A chloride channel; HEK293 TMEM16A/YFP-H148Q/I152L, iodide quench fluorescence; stronger effect = lower value; 0.3% of 340,000 active; Q8BHY3; AID 623877; B-score at 10 µM;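 active means fluorescence-ratio B-score plate-corrected deviation score at least 3 library SD below zero, with starting fluorescence score within 5 deviations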;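 further: channel opened by trigger with iodide after compound preincubation; score built on the fluorescence ratio of max minus min over baseline; more negative score means more quench and so TMEM16A activation or potentiation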
CHT inh conf: confirmation of human choline transporter CHT inhibitors; shares compounds with CHT inh; CHT-expressing cells, choline membrane potential dye; LV-to-AA substituted CHT, HEK293 cells; CHT activity remaining % of control (stronger effect = lower value), % at 10 µM; 70% of 2,400 active;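 active means choline transporter activity left, mean of duplicates at 10 µM, below buffer-only control mean minus 3 SD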;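 further: depolarization triggered by choline at its EC90 following an EC20 pre-addition; 0% = hemicholinium-3 full block and 100% = buffer-only control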
HEK293 CHT ctr: CHT inhibitor counter-screen hit in parental HEK293 cells; membrane potential ratio readout (active if shifted either direction beyond buffer ±3SD; no single direction) at 10 µM; 4% of 2,400 active; shares compounds with CHT inh; membrane potential dye, choline response; active = decrease or increase beyond buffer ±3SD;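 further: parental cells lack the transporter so any hit is non-specific; ratio is peak minus trough fluorescence over baseline after EC90 choline challenge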
Active calls of the source: *; i = inactive; / = no result shown; ! = a repeat was not active.

SMILES	CHT inh	TMEM16A inh	CHT allo act	TMEM16A act	CHT inh conf	HEK293 CHT ctr
Cc1ccc(-n2nc3c(=O)n(C(C)C(=O)NCCCc4ccccc4)nc(C)c3c2C)cc1 (stereo not given)	-5.01*	i	i	i	i	i
COC(=O)c1c(NC(=O)CN2CCC3(O)CCCCC3C2c2ccc(OC)cc2OC)sc(C)c1C (stereo not given)	i	i	i	i	/	/
O=C(CN1CCC(C(=O)c2ccc(F)cc2)CC1)Nc1ccccc1	i	i	i	i	/	/
CCOC(=O)CN1C(=O)S/C(=C/c2cc(C)n(C)c2C)C1=O	i	i	i	i	/	/
CC(=O)Nc1ccc(S(=O)(=O)Nc2nc3ccccc3nc2Nc2ccc(N)cc2)cc1	-5.05*	i	i	i	66.9%*	i
CCCN(CC(=O)Nc1ccccc1C)C(=O)C1CC(=O)N(c2ccc(C)cc2)C1 (stereo not given)	/	/	/	i	/	/
CCc1ccc(OCc2n[nH]c(=S)n2Cc2ccccc2)cc1	-6.47*	i	i	i	67.5%*	i
Cc1cc(C)cc(OC(C)C(=O)Nc2ccc(S(=O)(=O)Nc3cc(C)nc(C)n3)cc2)c1 (stereo not given)	-6.04*	i	i	i	39.5%*	i
COc1cc(CN(C)Cc2cc(=O)n3ccsc3n2)ccc1OC(F)F	-5.57*	i	i	i	59.4%*	i
Cn1c(-c2sccc2OCc2ccc(Cl)cc2Cl)n[nH]c1=S	-5.57*	i	i	i	i	i
CC1(c2ccc(OC(F)F)cc2)NC(=O)N(CC(=O)NC2CCCC2)C1=O (stereo not given)	/	/	/	i	/	/
Cn1c(=O)n(C)c2cc([N+](=O)[O-])c(N3CCN(C(=O)c4cccc(Cl)c4)CC3)cc21	i	i	i	i	/	/
CC1(c2ccccc2)CC(C)(C)N2C(=O)C(=O)c3cccc1c32 (stereo not given)	-5.31*	i	i	i	i	i
c1coc(Cn2c(-c3ccco3)nc3ccccc32)c1	-8.04*	i	i	i	i	-10.7*
Cc1cn([C@H](C(=O)NCCCCCCCCCCC(=O)N2CCN(C(=O)OC(C)(C)C)CC2)[C@@H](C)O)nn1	-6.78*	i	i	i	59.7%*	i
CCc1ccc(NC(=O)CCC(=O)c2ccccc2)cc1	i	i	i	i	/	/
Clc1ccc(C=NN2CCCCCC2)c(Cl)c1	/	/	/	i	/	/
O=C(c1ccco1)N1CCN(c2ncccn2)CC1	i	i	i	i	/	/
Cc1cc([N+](=O)[O-])c(NCCCCCCO)c([N+](=O)[O-])c1	-5.44*	i	i	i	38.4%*	i
COCCCN(C(=S)Nc1ccc(OC)cc1)C(C)c1ccncc1 (stereo not given)	i	i	i	i	/	/
CN[C@H]1CC[C@@H](c2ccc(Cl)c(Cl)c2)c2ccccc21	-6.77*!	i	i	i	i	i
CCCCN(C)C(=O)c1ccc(CS(=O)(=O)c2ccccc2C)o1	-5.32*	i	i	i	i	i
CCCc1cc2c(=O)c(-c3ccccn3)c(C)oc2cc1O	-12.2*	i	i	i	9.4%*	i
COc1ccc(C(CCN2CCCC2)c2c(OC)cc(OC)c3c(-c4ccccc4)cc(=O)oc23)cc1 (stereo not given)	-5.18*	i	i	i	51.3%*	i
c1ccc(-c2ccccc2OCc2nnc3n2CCC3)cc1	-5.31*	i	i	i	59.6%*	i
SMILES	CHT inh	TMEM16A inh	CHT allo act	TMEM16A act	CHT inh conf	HEK293 CHT ctr
CC(=O)Nc1ccc(NC(=O)CSc2nnc(C)n2-c2ccccc2)cc1	i	i	i	i	/	/
O=C(CSc1nn(-c2ccc(F)cc2)c(=S)s1)NCC1CCCO1 (stereo not given)	-5.36*	i	i	i	i	i
CC(NC(=O)C12CC3CC(C1)CC(n1cncn1)(C3)C2)C12CC3CC(CC(C3)C1)C2 (stereo not given)	i	i	i	i	/	/
CC(=O)N(Cc1c(C#N)c2ccccc2n1C)c1ccccc1	i	i	i	i	/	/
CC(C)C(c1nnnn1Cc1ccc(F)cc1)N1CCN(C2CCCC2)CC1 (stereo not given)	i	i	i	i	/	/
Cc1nn(-c2ccccc2)c(C)c1C(=O)OCC(=O)NC(=O)NC1CCCC1	-10.6*	i	i	i	60.3%*	i
O=S(=O)(Nc1cccnc1Cl)c1ccc(-c2ccccc2)cc1	i	i	i	i	/	/
COCCCN1C(=O)C(=O)/C(=C(/O)c2ccc(OC(C)C)c(C)c2)C1c1ccncc1 (stereo not given)	i	i	i	i	/	/
COCCOC(=O)C1=C(C)NC(=S)NC1c1cccs1 (stereo not given)	i	i	i	i	/	/
COc1ccc(OC)c(Cc2nnc(CCC(=O)N3CCN(C4CCCC4)CC3)o2)c1	-8.02*	i	i	i	35.8%*	i
Cc1ccc(-n2nnnc2SCC(=O)NCCC2=CCCCC2)c(C)c1	i	i	i	i	/	/
CCN(CC)CCN(C(=O)c1c(F)cccc1F)c1nc2cc(C)cc(C)c2s1	i	i	i	i	/	/
CCCc1cc(=O)oc2cc(C)cc(OC(C)C(=O)NCc3cccnc3)c12 (stereo not given)	i	i	i	i	/	/
COc1ccccc1OCc1ccc(C(=O)N2N=C(C(F)F)CC2(O)C(F)F)o1 (stereo not given)	-5.17*	i	i	i	i	i
Cc1ccc2cc(C#N)c(N3CCN(C(=O)c4ccccc4)CC3)nc2c1	-5.2*	i	i	i	i	i
Cc1n[nH]c(C)c1CCCCOc1ccccc1F	i	i	i	i	/	/
COC(=O)Cc1cc(=O)n2[nH]c(C)c(-c3ccccc3)c2n1	i	i	i	i	/	/
CCCn1c(SCC(=O)N2CCCC(C)C2)nnc1-c1ccccn1 (stereo not given)	i	i	i	i	/	/
CC1C(=O)N(c2ccc(S(=O)(=O)N(C)C)cc2)C1(/C=C/c1ccccc1)C(=O)NC1CCCC1 (stereo not given)	-6.76*	i	i	i	i	i
CC1CCN(C(=O)CSc2ccc(-c3ccc(F)cc3)nn2)CC1	i	i	i	i	/	/
CCOC(=O)CSc1nnc(CNc2ccccc2Cl)n1-c1ccccc1	-5.34*	i	i	i	i	i
